A selection: hits, their analogues and other compounds. The true share with any hit is near 5.7%.
S2 tox: cell viability loss in ATXN counter-screen | S2 cells (HEK-293 line with an ATXN2-luciferase reporter) viability, CellTiter-Fluor protease fluorescence, 24 h | Potency, µM (top dose mostly 56.7 µM), most hits filed as cytotoxic | 400,000 compounds, 0.49% hits | AID 651635; further: potency means the concentration at half of the fitted maximal effect; nearly all actives have a fitted effect of over 40% in size
HepG2 tox: kills HepG2 cells in TGF-b inhibitor counter-screen; AID 588856; Potency, µM (top dose mostly 46.1 µM), for the others: at the highest dose activity change, negative = cytotoxicity, actives largely listed as cytotoxic; 410,000 compounds, 0.76% hits; HepG2 CAGA-GFP viability, ATP luminescence, 18 h; further: potency means the concentration at half of the fitted maximal effect
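CellTiter-Glo luminescence gave cytotoxicity after 18 hours at 37 degrees C. The cells were HepG2 CAGA-GFP in 1% FBS DMEM, stimulated with 500 pg/mL TGF-beta after compound addition. %Activity was normalised to no-cell wells (complete cell-killing) and DMSO (no toxicity), and curves were fitted and classified.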
TGFb SMAD3 inh: TGF-b pathway inhibition. HepG2 CAGA-GFP TGF-b/SMAD3 reporter, GFP fluorescence, 18 h; TGF-beta stimulated, 500 pg/mL final. Potency, µM (doses to about 46.1 µM), inactives show top-dose activity, negative = inhibition, hits mostly inhibitors. 410,000 compounds, 1.2% hits; further: potency means the concentration at half of the fitted maximal effect; on the % scale 0 is the no-effect control and ±100 the full control effect; nearly all actives have a fitted effect of over 65% in size
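Using HEPG2 CAGA-GFP reporter cells at 1000 cells/well, we pinned test compounds, stimulated with recombinant TGF-beta (500 pg/mL final) and measured total well GFP after 18 h.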
IL-1B inflam inh: blocks inflammasome-driven IL-1 beta release; 360,000 compounds, 4.7% hits; activity change, % at 57.5 µM; THP-1 LPS/ATP IL-1B secretion, AlphaLISA, 16 h; stronger effect = lower value; in the data active means activity change below about -50%; inconclusive means mostly about -30% to -49%; further: on the % scale 0 is the no-effect control and ±100 the full control effect
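THP-1 cells pretreated 1 hr with compounds (up to 57.5 uM final), then stimulated with LPS (250 ng/mL final) plus ATP (1.25 mM final); secreted IL-1B measured by AlphaLISA after 16 hr, decreased signal indicating inhibition.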
ATXN2 expr inh: reduces ATXN2 reporter expression in HEK-293 cells; AID 1745845; 360,000 compounds, 0.72% hits; HEK-293 ATXN2-luciferase reporter, luminescence, 24 h; Potency, µM (top dose mostly 57 µM), for the others: at the highest dose activity change, negative = inhibition, hits mostly inhibitors; further: potency means the concentration at half of the fitted maximal effect; on the % scale 0 is the no-effect control and ±100 the full control effect; nearly all actives have a fitted effect of over 55% in size
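qHTS (up to 57 uM final) was run with 24 h compound exposure of reporter cells at 37 °C. Each well was multiplexed: SteadyGlo luminescence measured ATXN2-luciferase expression after a fluorogenic Gly-Phe-AFC viability readout (25 uM final).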
* marks the source's active call; other numbers are inactive results; ! = not active in a repeat; [ ] = another dose, or the depositor's remark. Unless noted, the call rests on the fitted dose curve; in most records, active means well fitted curve in the direction sought with a large enough effect; inconclusive means small, poorly fitted or top-dose-only effect, or another doubt; inactive means no such curve, though single readings can be large; an effect the other way counts as inactive or inconclusive.

For O=C(Nc1ccccn1)C1CCN(S(=O)(=O)c2ccc(Cl)cc2)CC1 the results were S2 tox inactive, HepG2 tox -8%, TGFb SMAD3 inh 2%, IL-1B inflam inh -68* and ATXN2 expr inh 5%.
CC1(C)Cc2c(C#N)c(N3CCN(C(=O)c4ccccc4)CC3)nc(Cc3ccccc3)c2CO1 was read as S2 tox inactive, HepG2 tox 27%, TGFb SMAD3 inh 42%, IL-1B inflam inh -51* and ATXN2 expr inh -2%.
`CC1(C(=O)NCc2cccc3ccccc23)CCN1C(=O)Cc1ccc(-c2ccccc2)cc1` (stereo not drawn) gave S2 tox inconclusive, HepG2 tox -32%, TGFb SMAD3 inh inconclusive, IL-1B inflam inh -104* and ATXN2 expr inh inconclusive.
For Cc1ccc(C)c(CN2CCC(CNC(=O)Nc3ccc(F)c(Cl)c3)CC2)c1 the results were S2 tox inactive, HepG2 tox 18µM*, TGFb SMAD3 inh inconclusive, IL-1B inflam inh -92* and ATXN2 expr inh inconclusive.
`Cc1ccc(C)c(Nc2nc(NCc3ccco3)nc3nccnc23)c1` gave HepG2 tox -3% and TGFb SMAD3 inh 2%.
CN(C)c1ccc(CNc2ccc3c(c2)ncn3C)cc1 was read as S2 tox inactive, HepG2 tox -19%, TGFb SMAD3 inh 1%, IL-1B inflam inh -59* and ATXN2 expr inh -6%.
For N#CCCN(Cc1ccccc1)C(C(=O)NC1CCCCC1)c1cc2ccccc2o1 (stereo not drawn) the results were HepG2 tox 3%, TGFb SMAD3 inh 13µM*, IL-1B inflam inh 33 and ATXN2 expr inh -39%.
Screening COCCNC(=O)c1sc2ncccc2c1-n1c(C)ccc1C returned S2 tox inactive, HepG2 tox 5%, TGFb SMAD3 inh 14% and ATXN2 expr inh -2%.
Screening O=C(CSc1ncc(S(=O)(=O)c2ccc(Cl)cc2)c(=O)[nH]1)Nc1ccc2c(c1)OCCO2 returned S2 tox inactive, HepG2 tox -28%, TGFb SMAD3 inh 2% and ATXN2 expr inh 8%.
Screening NCCc1nc(-c2ccccc2)cs1 returned S2 tox inactive, HepG2 tox -10%, TGFb SMAD3 inh 14%, IL-1B inflam inh -52* and ATXN2 expr inh -13%.
`CCNCC(=O)N1c2ccccc2CCc2ccc(NC(=O)OC(C)C)cc21` gave S2 tox inactive, HepG2 tox -34%, TGFb SMAD3 inh inconclusive, IL-1B inflam inh -66* and ATXN2 expr inh -12%.
Screening N=C1/C(=C/c2cccn2-c2ccc([N+](=O)[O-])cc2)C(=O)N=C2SC=CN12 returned S2 tox inactive, HepG2 tox 2%, TGFb SMAD3 inh 3%, IL-1B inflam inh 0 and ATXN2 expr inh -4%.
`Cc1ccc(NC(=O)NCC2CCN(Cc3cccc(Cl)c3)CC2)cc1Cl` gave S2 tox inconclusive, HepG2 tox 13µM*!, TGFb SMAD3 inh inconclusive, IL-1B inflam inh -100* and ATXN2 expr inh inconclusive.
`COc1ccc(/C=N/Nc2ccc([N+](=O)[O-])cc2)cc1O` gave S2 tox inactive, HepG2 tox -27%, TGFb SMAD3 inh inconclusive, IL-1B inflam inh -66* and ATXN2 expr inh 116%.
Screening N#CCCn1cc(C(=O)Nc2ccc([N+](=O)[O-])cc2)c(-c2cc3ccccc3o2)n1 returned S2 tox 25µM*, HepG2 tox -42%, TGFb SMAD3 inh inconclusive and IL-1B inflam inh -15.
Screening Cc1cnc2c(C)cccc2c1C returned HepG2 tox 26% and TGFb SMAD3 inh -7%.
For O=C(NCCCn1ccnc1)c1cn(-c2ccccc2)nc1-c1ccc(F)cc1 the results were S2 tox inactive, HepG2 tox -53%, TGFb SMAD3 inh inconclusive, IL-1B inflam inh inconclusive and ATXN2 expr inh 9%.
`C=CCOc1c(Br)cc(/C=C2\SC(=Nc3ccccc3)NC2=O)cc1OC` gave S2 tox inconclusive, HepG2 tox 16µM*, TGFb SMAD3 inh inconclusive and IL-1B inflam inh 0.
CC1=C(C(=O)OCC2CCCO2)C(c2ccccc2OC(C)C)C2=C(CC(c3ccco3)CC2=O)N1 (stereo not drawn) was read as S2 tox inactive, HepG2 tox 2%, TGFb SMAD3 inh -4%, IL-1B inflam inh -10 and ATXN2 expr inh -1%.
Cc1[nH]cnc1-c1ccc(Cl)cc1 was read as S2 tox inactive and ATXN2 expr inh 16%.
`CCOC(=O)c1cc(-c2ccccc2)sc1NC(=O)C(C)Sc1nnc(C)s1` (stereo not drawn) gave S2 tox inactive, HepG2 tox 1%, TGFb SMAD3 inh -7%, IL-1B inflam inh -77* and ATXN2 expr inh -22%[11.3 µM].
COc1ccccc1CCNC(=O)Cc1c(C)c2c(cc(C)c3c(C)coc32)oc1=O was read as HepG2 tox -18% and TGFb SMAD3 inh 15%.
For CCCCn1cnc2cc(NCc3ccncc3)ccc21 the results were S2 tox inactive, HepG2 tox 3%, TGFb SMAD3 inh -15%, IL-1B inflam inh -6 and ATXN2 expr inh 4%.
Screening COc1ccc(NC(=O)CN(C)C(=O)/C=C/c2cn(-c3ccccc3)nc2-c2ccc(F)cc2)cc1 returned S2 tox inactive, HepG2 tox -1%, TGFb SMAD3 inh 3%, IL-1B inflam inh -21 and ATXN2 expr inh -12%.
Screening CCCCCC(C)NC(=S)NC(=O)c1cc(S(=O)(=O)N2CCOCC2)ccc1C (stereo not drawn) returned S2 tox inactive, HepG2 tox 16%, TGFb SMAD3 inh 11µM*, IL-1B inflam inh -1 and ATXN2 expr inh -5%.
Cc1cccc(NC(=S)Nc2cccc(C(F)(F)F)c2)n1 was read as S2 tox inactive, HepG2 tox -23%, TGFb SMAD3 inh -9%, IL-1B inflam inh 10 and ATXN2 expr inh -7%.
COc1ccc(CC(N)c2csc(Nc3ccccn3)n2)cc1 (stereo not drawn) was read as S2 tox inconclusive, HepG2 tox -63%, TGFb SMAD3 inh inconclusive, IL-1B inflam inh -50* and ATXN2 expr inh inconclusive.
O=C(O)c1cc(NCc2cc(O)ccc2O)ccc1O was read as HepG2 tox -4% and TGFb SMAD3 inh -21%.
`Cc1[nH]nc2c1C(c1ccco1)C(C#N)=C(N)O2` (stereo not drawn) gave S2 tox inactive, HepG2 tox -9%, TGFb SMAD3 inh -10%, IL-1B inflam inh -11 and ATXN2 expr inh 8%.
`Cc1ccc(C)c(CN2C(=O)c3ccccc3S(=O)c3ccc(C(=O)NCc4ccco4)cc32)c1` (stereo not drawn) gave S2 tox inactive, HepG2 tox -37%, TGFb SMAD3 inh -10% and ATXN2 expr inh -15%.
Screening C/C=C(\C)NNC(=O)Cc1ccc(OC)cc1 returned HepG2 tox 1% and TGFb SMAD3 inh 0%.
For CCOc1ccc(CCN2C(=O)C(=O)N([C@@H](CC(C)C)CN3CCC[C@@H]3CN3C(=O)C(=O)NC[C@@H]3CC(C)C)C[C@@H]2Cc2ccccc2)cc1 the results were HepG2 tox -2%, TGFb SMAD3 inh 20µM*, IL-1B inflam inh 0 and ATXN2 expr inh inconclusive.
